Assay results as given in PubChem BioAssay AID1159580 (chemical genetic matrix, 2015).
In all, about 5,500 compounds went through this assay and about 2,000 (36%) were called active. Inconclusive results (about 18%) are left out. No stated cut-off is given here; in the data, active means normalized growth mostly below about 0.91 (no sharp cut-off); inconclusive means no clear call, values can overlap the other calls; inactive means mostly above about 0.92. The list shows a part of the results.

Assay: chemical genetic growth profiling, strain panel (AID 1159580);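 further: tested at 20 µM; growth read once vehicle control cultures reached saturation at 30 °C; 1 = growth at the plate median or of vehicle wells; lower values mean less growth of the strain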
Settings: S. cerevisiae deletion strains, growth OD

Measured: normalized growth

O=C(O)c1ccccc1Nc1ccccc1
active: locus YCL061C, strain MRC1, hits give low values 0.892 | locus YCL069W, strain vba3, hits give low values 0.907 | locus YCR088W, strain abp1, hits give low values 0.907 | locus YDR001C, strain nth1, hits give low values 0.892 | locus YEL037C, strain rad23, hits give low values 0.913 | locus YEL061C, strain CIN8 (second series), hits give low values 0.899 | locus YER111C, strain swi4, hits give low values 0.908 | locus YGL227W, strain vid30, hits give low values 0.909 | locus YHR030C, strain SLT2, hits give low values 0.482 | locus YHR079C, strain IRE1, hits give low values 0.395 | locus YJL092W, strain hpr5, hits give low values 0.893 | locus YJL095W, strain BCK1, hits give low values 0.502 | locus YJL115W, strain asf1, hits give low values 0.901 | locus YJL129C, strain trk1, hits give low values 0.847 | locus YJL154C, strain vps35, hits give low values 0.894 | locus YJR066W, strain TOR1, hits give low values 0.392 | locus YKR026C, strain gcn3, hits give low values 0.903 | locus YKR091W, strain srl3, hits give low values 0.927 | locus YLL041C, strain sdh2, hits give low values 0.925 | locus YLR113W, strain HOG1, hits give low values 0.291 | locus YLR262C, strain YPT6 (second series), hits give low values 0.832 | locus YMR129W, hits give low values 0.889 | locus YNL183C, strain NPR1, hits give low values 0.367 | locus YNL322C, strain KRE1 (second series), hits give low values 0.871 | locus YOR231W, strain MKK1, hits give low values 0.413 | locus YPL240C, strain hsp82, hits give low values 0.924 | locus YPL256C, strain CLN2, hits give low values 0.36
inactive: locus YAL013W, strain DEP1, hits give low values 1.01 | locus YAL021C, strain ccr4, hits give low values 0.953 | locus YAL026C, strain drs2, hits give low values 0.921 | locus YAL030W, strain snc1, hits give low values 0.94 | locus YAL040C, strain CLN3, hits give low values 1.01 | locus YBL061C, strain skt5, hits give low values 0.946 | locus YBR009C, strain hhf1, hits give low values 0.992 | locus YBR023C, strain chs3, hits give low values 0.951 | locus YBR171W, strain sec66, hits give low values 0.894 | locus YBR231C, strain swc5, hits give low values 0.966 | locus YBR279W, strain paf1, hits give low values 0.964 | locus YCL011C, strain gbp2, hits give low values 0.922 | locus YCL016C, strain dcc1, hits give low values 0.961 | locus YDL005C, strain med2, hits give low values 0.957 | locus YDL040C, strain nat1, hits give low values 0.944 | locus YDR069C, strain doa4, hits give low values 1.01 | locus YDR137W, strain rgp1, hits give low values 0.86 | locus YDR150W, strain NUM1, hits give low values 0.994 | locus YDR159W, strain sac3, hits give low values 0.957 | locus YDR195W, strain ref2 1.05 | locus YDR297W, strain sur2, hits give low values 0.929 | locus YDR334W, strain swr1, hits give low values 0.926 | locus YDR335W, strain msn5, hits give low values 0.941 | locus YDR363W, strain ESC2, hits give low values 1.01 | locus YDR392W, strain spt3, hits give low values 0.852 | locus YEL003W, strain gim4, hits give low values 0.924 | locus YER002W, strain NOP16, hits give low values 0.941 | locus YER015W, strain faa2, hits give low values 0.947 | locus YER016W, strain bim1, hits give low values 0.972 | locus YER155C, strain BEM2 (second series), hits give low values 0.909 | locus YFR010W, strain ubp6, hits give low values 0.989 | locus YGL167C, strain pmr1, hits give low values 0.92 | locus YGL173C, strain kem1, hits give low values 0.954 | locus YGL240W, strain doc1, hits give low values 0.985 | locus YGL253W, strain hxk2, hits give low values 0.926 | locus YGR078C, strain PAC10, hits give low values 0.964 | locus YHR013C, strain ard1, hits give low values 0.989 | locus YHR027C, strain rpn1, hits give low values 0.938 | locus YHR142W, strain chs7, hits give low values 0.908 | locus YJL095W, strain BCK1 (second series), hits give low values 0.938 | locus YJL164C, strain tpk1, hits give low values 0.957 | locus YJL166W, strain qcr8, hits give low values 0.97 | locus YJL187C, strain SWE1, hits give low values 0.971 | locus YKL160W, strain elf1, hits give low values 0.938 | locus YLL001W, strain dnm1, hits give low values 0.966 | locus YLL026W, hits give low values 0.934 | locus YLR027C, strain aat2, hits give low values 0.956 | locus YLR221C, strain rsa3, hits give low values 0.962 | locus YLR258W, strain gsy2, hits give low values 0.961 | locus YLR320W, strain mms22, hits give low values 0.99 | locus YLR342W, strain FKS1, hits give low values 0.923 | locus YLR357W, strain rsc2, hits give low values 1.03 | locus YLR370C, strain arc18, hits give low values 0.945 | locus YLR384C, strain iki3, hits give low values 0.934 | locus YML120C, strain ndi1, hits give low values 0.963 | locus YMR058W, strain fet3, hits give low values 0.935 | locus YMR125W, strain sto1, hits give low values 0.988 | locus YMR205C, strain PFK2, hits give low values 1 | locus YMR231W, strain pep5, hits give low values 0.933 | locus YNL071W, strain lat1, hits give low values 0.929 | locus YNL128W, strain TEP1, hits give low values 0.973 | locus YNL175C, strain NOP13, hits give low values 0.935 | locus YNL197C, strain WHI3, hits give low values 0.927 | locus YNL209W, strain ssb2, hits give low values 0.949 | locus YNL224C, strain SQS1, hits give low values 0.94 | locus YNL248C, strain rpa49, hits give low values 0.99 | locus YNR049C, strain mso1, hits give low values 0.922 | locus YOR001W, strain rrp6, hits give low values 0.951 | locus YOR070C, strain gyp1, hits give low values 0.945 | locus YOR080W, strain dia2, hits give low values 0.959 | locus YOR083W, strain WHI5 (second series), hits give low values 0.982 | locus YOR083W, strain WHI5, hits give low values 0.929 | locus YOR106W, strain vam3, hits give low values 0.956 | locus YOR265W, strain rbl2, hits give low values 0.941 | locus YOR270C, strain vph1, hits give low values 0.97 | locus YOR290C, strain snf2, hits give low values 0.934 | locus YPL051W, strain arl3, hits give low values 0.933 | locus YPL055C, strain LGE1, hits give low values 1.01 | locus YPL078C, strain atp4, hits give low values 0.914 | locus YPL106C, strain sse1, hits give low values 1.01
